# This is a sample that favours compounds with a hit; in the whole collection about 3.9% have one here.
# VDR inhibitor: inhibitors of human vitamin D receptor; Potency, µM, inactives show max response, negative = inhibition, usual class: inhibitors; VDR-SRC2-3 peptide fluorescence polarization, 2 h; 400,000 compounds, 0.93% hits; P11473; AID 504847; also: % is scaled to controls: 0 for no effect and ±100 for the full control effect
#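 Compounds are added to VDR with labelled SRC2-3 coactivator peptide and held 2 h at room temperature. Inhibition of the VDR–peptide interaction is then read as a change in fluorescence polarization.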
# PLK1 PBD block: PLK1 (human) polo-box domain binding inhibition. Plk1 PBD binding of FITC phosphopeptide, fluorescence polarization. Potency, µM, for inactives: max response, negative = inhibition, usual class: inhibitors. 360,000 compounds, 2.8% hits; also: series mostly up to about 57 µM; % is scaled to controls: 0 for no effect and ±100 for the full control effect; nearly all actives have a fitted effect of over 65% in size
# BRCA1 expr up: BRCA1 expression activation; Potency, µM (top dose mostly 46.1 µM), inactives show at the top dose activation, actives largely listed as activators; AID 624202; MCF7-BRCA1-FFLuc reporter, luminescence, 48 h; response scale: scaled: vehicle 0%, 10 µM genistein 100%; 380,000 compounds, 1.1% hits; also: nearly all actives have a fitted effect of over 80% in size
#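 MCF7 cells carrying a BRCA1-firefly luciferase reporter (2000 cells/well, phenol-red free MEM) were attached for 2 h at 37 °C, then given compounds for 48 h. Luminescence was read 15 min after luciferase reagent; activity normalized to genistein (10 microM) and DMSO.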
# Tb PFK block: inhibitors of T. brucei phosphofructokinase. T. brucei PFK, ADP-Glo luminescence. Potency, µM (highest dose often 57.5 µM), for inactives: at the highest dose activity, negative = inhibition, hits mostly inhibitors. 330,000 compounds, 0.17% hits. AID 485367;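 also: 0% = uninhibited 1x PFK enzyme wells and -100% = no-enzyme wells; nearly all actives have a fitted effect of over 60% in size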
# Target sequence (O15648 whole entry, looked up): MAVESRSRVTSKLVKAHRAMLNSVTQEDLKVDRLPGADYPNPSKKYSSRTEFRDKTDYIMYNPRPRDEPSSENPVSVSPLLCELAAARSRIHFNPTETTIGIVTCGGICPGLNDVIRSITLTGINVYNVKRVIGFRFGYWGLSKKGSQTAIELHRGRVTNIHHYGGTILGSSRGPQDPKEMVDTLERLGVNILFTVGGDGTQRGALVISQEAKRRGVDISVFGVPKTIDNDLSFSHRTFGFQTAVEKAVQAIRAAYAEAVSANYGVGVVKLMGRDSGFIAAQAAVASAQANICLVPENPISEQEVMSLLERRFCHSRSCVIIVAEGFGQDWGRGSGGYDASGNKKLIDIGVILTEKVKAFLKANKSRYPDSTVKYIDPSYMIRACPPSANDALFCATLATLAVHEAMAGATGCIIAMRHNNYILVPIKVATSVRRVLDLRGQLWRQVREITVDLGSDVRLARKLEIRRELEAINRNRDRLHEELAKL
#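 PFK 1.25 nM, F6P 0.5 mM, ATP 0.1 mM, 0.1 M TEA pH 8.0, 5 mM MgCl2, 0.01% Tween20, 0.1% BSA; 45 min RT. ADP-Glo readout. qHTS titration up to 57 uM; curves fitted, compounds curve-classed.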
# Numbers without * were called inactive; ? = inconclusive; · = not tested or not shown; ! = not confirmed by another sample; [ ] = dose if it differs, or a comment. Calls follow the shape of the dose curve; as a rule, active = well fitted curve in the direction sought with a large enough effect; inconclusive = small, poorly fitted or top-dose-only effect, or another doubt; inactive = no such curve, though single readings can be large; an effect the other way counts as inactive or inconclusive. Potency is read from the fitted curve at half-maximal effect.
SMILES,VDR inhibitor,PLK1 PBD block,BRCA1 expr up,Tb PFK block
COc1cc(/C=N/O)ccc1OCc1ccccc1Cl,9%,-16%,?,-1%
CN1C(=O)c2oc3ccccc3c(=O)c2C1c1ccncc1 (stereo not given),79µM*,27µM*,13%,?
CCOC(=O)c1c(N2C(=O)C=CC2=O)sc(C)c1C,-95%,5.3µM*,-62%,?
CCOC(=O)c1ccc(OS(=O)(=O)c2ccccc2)c(OC)c1,?,27µM*,5.6µM*,-7%
O=C(NC1CCCCC1)C(=O)c1c[nH]c2ccccc12,-15%,8%,13µM*,-3%
Cc1ccc(/C=C/C(=O)NCc2cccs2)cc1,-12%,-2%,?,-9%
COc1ccc(CNC(=O)C2CCN(S(=O)(=O)c3cccc4nonc34)CC2)cc1OC,14%,·,·,·
COc1ccc(-c2ccc(=O)n(CC(=O)NCCc3ccccc3)n2)cc1,-2%,·,·,·
CC(C)Nc1oc(-c2cccc3ccccc23)nc1C#N,0%,-6%,14µM*,3%
COc1ccc2c(c1)OC/C(=C\c1ccc(OC)c(O)c1)C2=O,20µM*,·,·,·
O=C(NNc1cc(Cl)ccc1Cl)C1CCC1,?,27µM*,-8%,-3%
CCC1=Nc2cc(C(=O)NCCCN3CCN(C)CC3)ccc2Sc2ccccc21,1%,-3%,-23%,0%
COc1ccccc1N1CCN(C(=O)COc2cc(C)ccc2C)CC1,40µM*,21µM*,-17%,-4%
O=C(NC1CCCCC1)c1cc(-c2ccccc2O)on1,-5%,-2%,2µM*,-11%
O=C(NCCc1ccccc1)N1c2ccccc2Sc2ccccc21,?,24µM*,-31%,7%[0.46 µM]
COc1ccc2[nH]c(=O)c(CN(Cc3nnnn3Cc3ccco3)C3CCCCC3)cc2c1,79µM*,?,-25%,-8%
O=C(CNC(=O)c1ccccc1F)N/N=C/c1cccs1,4%,2%,10µM*,-5%
CCNC(=O)Nc1ccc2c(c1)c(=O)n(C)n2CC=C(C)C,·,-19%,8%,·
COc1cc(Cn2c3ccc(NC(=S)NCc4ccc(C)cc4)cc3c(=O)n2C)ccc1F,·,-28%,-8%,·
CSc1ccc(C(=O)C2CCCN(C(=O)c3nn(C)c(=O)c4ccccc34)C2)cc1 (stereo not given),-11%,24µM*,-56%,8%
COc1ccc(Nc2nc(-c3sc(N)nc3C)cs2)cc1,-23%,?,-38%,-4%
CCOC(=O)CC1=NN(c2ccccc2)C(=O)/C1=C\c1ccc(OC)cc1OC,50µM*,2.7µM*,-15%,0%
CCn1nccc1C(=O)Nc1cc(Cl)ccc1Cl,2%,-1%,8%,15%
O=C(Nc1ccccc1)Oc1ccc[nH]c1=O,-10%,15µM*,17%,0%
CC1(C)OC(=O)N(CC(=O)Nc2cccc(C(F)(F)F)c2)C1(C)O (stereo not given),-14%,-4%,-7%,-4%
SMILES,VDR inhibitor,PLK1 PBD block,BRCA1 expr up,Tb PFK block
O=c1[nH]cnc2scc(-c3ccc(F)cc3)c12,-10%,-1%,0%,-4%
O=C(C1CCCN(c2ncnc3c2nc2n3CCCCC2)C1)N1CCN(c2ccc(F)cc2)CC1 (stereo not given),-9%,27µM*,0%,2%
COc1ccccc1NC(=O)CSc1nnnn1-c1ccccc1F,-9%,27µM*,-5%,-1%
Cc1cc(O)c2c(c1O)C(=O)C(O)=C(O)C2=O,8.9µM*,·,·,·
CC1=CC(=O)[C@H]2C(C)(C)CCC[C@]2(C)[C@@]1(O)CO,-5%,-2%,10%,2%
O=C(/C=C/c1ccc(F)cc1)NC(=S)Nc1ccccc1O,21%,-9%,13µM*,5%
COCCCNC(=O)C[C@H]1C[C@H](C(=O)N2CCOCC2)[C@@]2(C)c3[nH]c4cc(CCC(=O)N(C)C)ccc4c3CCN2C1=O,1%,?,6%,-6%
CCCC1=NN2C(=N)/C(=C\c3cc(C)n(Cc4ccccc4)c3C)C(=O)N=C2S1,-1%,?,24%,3%
CCn1c2ccccc2c2cc(NC(=O)C(=O)N3CCOCC3)ccc21,-10%,21µM*,?,-2%
O=C(COc1cccc2ccccc12)Nc1cc(Cl)ccc1C(=O)O,-30%,21µM*,-14%,0%
O=C(c1cc(-c2ccccc2O)on1)N1CCc2ccccc2C1,-9%,-6%,10µM*,3%
O=C(Nc1nc(-c2ccccc2)cs1)c1cccnc1,4%,-10%,29%,4%
CCCCN1C(=O)C2ON(c3ccccc3C)C(c3ccco3)C2C1=O (stereo not given),-5%,-9%,-40%,-5%
CCc1cc2c(=O)n(Cc3ccco3)c(SCc3c(C)noc3C)nc2s1,79µM*,-24%,-97%,0%
CCC(=O)NCCc1nc2cc(NC(=O)c3cccs3)ccc2n1C,-4%,-2%,73%,-3%
CCc1c(C)nc(SCC(=O)N2CCN(c3ccccc3)CC2)[nH]c1=O,-3%,-21%,2%,0%
O=C(Cc1cccc2ccccc12)NC(NC(=S)Nc1ccccc1Cl)C(Cl)(Cl)Cl (stereo not given),?,24µM*,-83%,-1%
Cc1cccc(-n2c(O)c(C=Nc3ccccc3)c3ccccc3c2=O)n1,32µM*,24µM*,0%,6%
CC(=O)c1cnc(Nc2cccc(Cl)c2Cl)s1,-8%,?,10µM*,-12%
COc1cc([N+](=O)[O-])cc(/C=C2/SC(=S)N(Cc3ccccc3)C2=O)c1O,?,30µM*,-9%,-11%
CCC1CCc2c(sc(N)c2C(N)=O)C1 (stereo not given),?,?,-15%,·
COc1ccccc1CNC(=O)Cn1cc2c(n1)-c1c(oc(C(=O)N3CCOCC3)c1C)CC2,7%,·,·,·
O=C(Nc1ccc(Nc2ccccc2)cc1)c1ccccc1F,15%,-10%,1.1µM*,3%
O=C(Oc1ccc(=O)n(-c2ccccc2)n1)c1cccc(Cl)c1,-16%,6.7µM*,1%,-2%
COc1ccc(S(=O)(=O)NCCc2sc(C)nc2C)cc1F,2%,·,0%,·
SMILES,VDR inhibitor,PLK1 PBD block,BRCA1 expr up,Tb PFK block
Cc1cc(NC(=O)NC(=O)c2cccc(OC(F)(F)C(F)F)c2)n[nH]1,-1%,1%,71%,19%
CCOc1ccc(-c2nnc(SCC(=O)Nc3cc(C)ccc3OC)o2)cc1,6%,·,9%,·
O=c1c(-c2ccccc2)coc2cc(O)cc(O)c12,28µM*,·,·,·
CC(=O)Nc1ccc(S(=O)(=O)NC(CC(=O)NCCc2ccccc2)C(C)C)cc1 (stereo not given),-1%,-7%,62%,-1%
CC1CCCN(S(=O)(=O)c2cc(C(=O)NCc3ccccc3Cl)n(C)c2)C1 (stereo not given),-11%,·,-19%,·
COc1ccc(CNC(=O)CN(c2ccccc2)S(=O)(=O)N(C)C)cc1,89µM*!,-9%,0%,-1%

# Source: PubChem BioAssay
